# p53ts 39C tox: kills p53ts cells at the nonpermissive temperature. H1299-p53A138V viability at 39C, ATP luminescence, 24 h. 130,000 tested, 1.5% active. Potency, µM (series often up to 46.1 µM), hits mostly cytotoxic. AID 902; note: nearly all actives have a fitted effect of over 55% in size
# Imprint erasure: inducers of genomic imprint erasure in mouse ES cells; 110,000 tested, 0.02% active; Potency, µM (titrated, usually from 60.7 µM), usual class: activators; mouse ES Peg3-LacZ reporter, beta-gal luminescence, 40 h
#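 Each well holds 300 Peg3LacZ-Neo (maternal) female ES cells incubated 40 h at 37C, 5% CO2. LacZ is measured by BetaGlo luminescence, with AC50 and maximum efficacy derived from dose-response curves.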
# p53ts 32C tox: cytotoxicity in p53ts cells at permissive temperature; H1299-p53A138V at 32C, ATP luminescence viability, 24 h; Potency, µM (titrated, usually from 46.1 µM), usual class: cytotoxic; 130,000 tested, 0.93% active; AID 924; note: nearly all actives have a fitted effect of over 55% in size
#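 Viability by ATPlite luminescence after 24 h compound treatment (up to 46 uM) at the permissive 32C. Cells are H1299 carrying p53 A138V. Scale runs from DMSO basal to 100 uM tamoxifen as full kill; AC50 from Hill fits.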
# IkB signaling: inhibitors of IkB signaling in ABC-DLBCL cells; ABC-DLBCL IkBa-CBG/CBR dual luciferase ratio, 4 h; response scale: scaled: untreated 0%, proteasome inhibitor 100%; Potency, µM (highest dose often 57.1 µM); 110,000 tested, 0.04% active; active = well fitted curve in the direction sought with a large enough effect in the signal ratio, not every such curve was filed as active; inconclusive = small, poorly fitted or top-dose-only effect, or a change in a side signal; the % refers to the signal ratio;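 note: the direction sought is a rising ratio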
#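 Luminescence ratio of IκBα-fused green versus native red beetle luciferase in OCI-Ly3 cells, 4 h post-doxycycline with compound; red signal alone, scaled from basal (0%) to zero light (-100%), flagged nonspecific or cytotoxic effects.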
# Numbers stand for hits; 0 = inactive; ? = inconclusive; - = no result given; ! = not active in a repeat; [ ] = dose if it differs, or a comment. In the library only some 1.7% were active in any assay of this set; here they are far more common. Unless noted, calls come from the whole dose curve; as a rule, active = well fitted curve in the direction sought with a large enough effect; inconclusive = small, poorly fitted or top-dose-only effect, or another doubt; inactive = no such curve, though single readings can be large; an effect the other way counts as inactive or inconclusive.
SMILES,p53ts 39C tox,Imprint erasure,p53ts 32C tox,IkB signaling
COc1cccc(NC(=O)Cn2cc(C(=O)c3ccco3)c3ccccc32)c1,0,0[10.9 µM],0,?
Cc1ccc(-n2c(SCc3ccccc3C)nc3[nH]ncc3c2=O)cc1C,25µM,0[10.9 µM],0,?
CCCN(CCC)CC(O)Cn1cc(/C=C/C(=O)c2ccc(OC)cc2)c2ccccc21 (stereo unspecified),10µM,0[10.9 µM],?,?
O=C1c2ccccc2C(=O)C1c1ccncc1,3.2µM,0,3.2µM,0
Cc1cc(N2CCN(C)CC2)nc2ccc(NC(=O)Nc3ccccc3Br)cc12,13µM,0[10.9 µM],16µM,0
CCN(CC)S(=O)(=O)c1ccc(NC(=O)c2ccccn2)cc1,0,0,0,0
N=c1n(CCN2CCCCC2)c2ccccc2n1CC(O)COc1ccc(Cl)cc1Cl (stereo unspecified),3.2µM,0[10.9 µM],22µM,?
OCCN1CCN(CCCN2c3ccccc3Sc3ccc(Cl)cc32)CC1,10µM!,0,16µM!,0
CCOC(=O)Cc1csc(NC(=O)CSc2nnc(-c3ccc(C)cc3)o2)n1,7.9µM,0,13µM,0
CCc1cccc(NS(=O)(=O)c2cc(-c3cnc(C)o3)ccc2OC)c1,0,0[10.9 µM],0,?
COc1ccc(NC(=O)C(=O)NCC(c2cccnc2)N2CCc3ccccc3C2)cc1 (stereo unspecified),10µM,0[10.9 µM],?,0
COc1ccc(NC(=O)C2CCCN(c3ncnc4c3nc3n4CCCCC3)C2)c(OC)c1 (stereo unspecified),-,-,0,-
O=C1C(=O)N(Cc2ccc(Cl)c(Cl)c2)c2ccccc21,6.3µM,0,?,?
CO[C@H]1COC(=O)[C@H](C)NC(=O)C/C=C\[C@@H](C)[C@@H](NS(=O)(=O)c2ccc(C)cc2)COC(=O)C/C=C\[C@@H]1C,0[9.22 µM],-,0[9.22 µM],-
COc1ccc(NC(=O)CSc2nc3c(oc4ccccc43)c(=O)n2Cc2ccco2)cc1Cl,?,0[10.9 µM],0,?
Cc1oc(-c2ccc(C(=O)NCc3ccccc3F)cc2)nc1COc1ccccc1,?,0[10.9 µM],0,0
CC(C)(C)c1ccc(C(=O)Nc2cnccn2)cc1,5µM,0,5µM,0
Cc1ccc(Sc2ccc(N3CCCC(C(=O)Nc4ccc(Br)cc4)C3)nn2)cc1 (stereo unspecified),0,0[10.9 µM],0,?
CCCCN(C)CC(O)Cn1cc(/C=C/C(=O)c2ccc(OC)c(OC)c2)c2ccccc21 (stereo unspecified),16µM,?,20µM,?
Cc1cccc(OCC(=O)OCc2cc(=O)n3nc(C4CCCCC4)sc3n2)c1,0,0[10.9 µM],0,0
COC(=O)c1c(-c2cccs2)csc1NC(=O)COc1ccc(C(C)(C)C)cc1,0,0[10.9 µM],0,0
CS(=O)(=O)c1oc(-c2ccc(F)cc2)nc1S(=O)(=O)c1ccc(Cl)cc1,4µM,0[10.9 µM],13µM,?
Cc1ccc(NC(=O)Nc2cccc(C)n2)cc1,16µM,0[10.9 µM],13µM,0
CCOc1ccc(CNC(=O)C2CCN(C(=O)c3sccc3-n3cccc3)CC2)cc1,0,0[10.9 µM],0,?
c1ccc(-c2nc3nonc3nc2-c2ccccc2)cc1,13µM,0,?,0
SMILES,p53ts 39C tox,Imprint erasure,p53ts 32C tox,IkB signaling
COc1ccc(OC)c(NC(=O)Nc2cccc(OCc3cc(=O)n4cc(C)ccc4n3)c2)c1,6.3µM,0[10.9 µM],6.3µM,?
COc1cccc(C(c2sc3nc(-c4ccco4)nn3c2O)N2CCC3(CC2)OCCO3)c1 (stereo unspecified),0,0[10.9 µM],0,0
CC(C)c1ccc(S(=O)(=O)/N=C2/C=C(Sc3ncn[nH]3)C(=O)c3ccccc32)cc1,8.9µM,-,-,-
O=C(Nc1ccc(-c2cn3ccsc3n2)cc1)C1CCCC1,2.5µM,0,5µM,0
COC(=O)C/C=C\[C@@H](C)[C@@H](/C=N\O[C@@H](C)c1cc(-c2c(C)cc(C)cc2C)no1)NS(=O)(=O)c1ccc(C)cc1,0[9.22 µM],-,0[9.22 µM],-
O=C(Nc1ccc(C(F)(F)F)cc1)C(Cc1ccccc1)n1cccc1 (stereo unspecified),20µM,0[10.9 µM],0,?
Fc1ccc(-c2cc3nc4c(c(N5CCOCC5)n3n2)CCCC4)cc1,0,0,0,0
O=C(CCCc1ccccc1)c1ccc2c(c1)OCCO2,11.2µM,-,7.94µM,-
CCOC(=O)c1sc(N)c(C(=O)Nc2ccc(C)cc2C)c1C,0,-,0,-
O[C@@H](c1cc(-c2ccccc2)nc2c1ccc1ccccc12)C1CCCCN1 (stereo partly specified),-,0[10.9 µM],-,-
COc1ccc2nc(NC(=O)c3nc(SCc4ccccc4F)ncc3Cl)sc2c1,0,0[10.9 µM],0,0
Cc1ccn2cc(-c3ccc(C)c(NS(=O)(=O)c4ccc(Cl)cc4)c3)nc2c1,0,0[10.9 µM],0,?
CCC(=O)Nc1nc2ccc(S(C)(=O)=O)cc2s1,0,-,0,-
Cc1ccc(C)c(N2CCN(CCCNC(=O)c3cnn(-c4ccc(F)cc4)c3C3CCN(C(=O)OC(C)(C)C)CC3)CC2)c1,25.1µM,0[10.9 µM],?,?
Cc1cc(/C=C2/C(=O)NN(c3ccccc3)C2=O)c(C)n1-c1cccc(O)c1,13µM,-,-,-
CCNC(=O)[C@@H]1O[C@@H](n2cnc3c(N)nc(NCCc4ccc(CCC(=O)O)cc4)nc32)[C@H](O)[C@@H]1O,0,-,0,?
COc1ccccc1-c1noc(-c2ccncc2)n1,?,0,?,0
Nc1ncnc2c1c(I)cn2C1OC(CO)C(O)C1O (stereo unspecified),0,0,0,-
c1ccc(-n2nnc3c(N4CCOCC4)ncnc32)cc1,13µM,0,13µM,?
Cc1ccccc1N1C(=O)c2ccccc2NC1c1ccncc1 (stereo unspecified),0,-,0,-
Cc1nn(Cc2ccc(Cl)c(Cl)c2)c(C)c1NC(=O)c1cc(-c2ccc3c(c2)OCO3)on1,?,0,20µM,?
COc1ccc(-c2noc(-c3cccc(OC)c3OC)n2)cc1,?,0[10.9 µM],13µM,?
COc1cc(C)ccc1OCCCn1c(-c2ccc(Cl)cc2)nc2ccccc2c1=O,0,0[10.9 µM],0,?
CCOc1ccc(S(=O)(=O)Nc2ccc(O)c(Sc3ncn[nH]3)c2)cc1,0,-,0,-
CCOC(=O)N1CCc2c(sc3c2c(=O)n(-c2ccc(F)cc2)c(=O)n3CC(=O)c2ccccc2)C1,0,0[10.9 µM],0,0
SMILES,p53ts 39C tox,Imprint erasure,p53ts 32C tox,IkB signaling
c1ccc(Nc2nc(-c3ccoc3)nc3ccccc23)cc1,0,4µM,0,0[11.4 µM]
CCn1cc2nc(SCc3ccccc3)n(Cc3ccc(C)cc3)c(=O)c2n1,0,0[10.9 µM],0,0
COc1cccc(NC(=O)CSc2nnc(-c3cc(C)n(-c4ccccc4)c3C)o2)c1,20µM,0,0,?
Cc1cc(C(=O)Nc2nc3ccc(S(C)(=O)=O)cc3s2)c(C)o1,0,0,?,0
CSc1ccc2c(c1)[C@H](N1CCN(C)CC1)Cc1ccccc1S2,32µM,0,25µM!,?
Cc1ncoc1C(=O)Nc1ccc2c(c1)OCCO2,?,0,?,0
O=C(c1ccco1)N1CCC2(CC1)CCN(c1ccncc1)CC2,0,-,0,0[11.4 µM]
CC(=NCc1ccco1)c1c(O)n(C2CCCCC2)c(=O)[nH]c1=O,0,0,0,0
CCCOc1cccc(C2c3c(-c4ccccc4O)n[nH]c3C(=O)N2Cc2ccco2)c1 (stereo unspecified),32µM,0[10.9 µM],?,?
CC(=O)NCCNc1nc(-c2ccc(N(C)C)cc2)nc2ccccc12,13µM,?,?,0[11.4 µM]
CC1CCC2C(=O)N3C(CCC(C)[C@@H]3c3cccc(N4CCOCC4)c3)C(=O)N2C1c1cccc(Br)c1 (stereo partly specified),0[9.22 µM],-,0[9.22 µM],-
CCc1ccc(Nc2cc(C)nc3nc(Cc4ccc(Cl)cc4)nn23)cc1,20µM,0[10.9 µM],0,?
Cc1ccc2[nH]c(-c3ccccc3)cc(=O)c2c1,5µM,0,6.3µM,0

# Screening data as filed in PubChem BioAssay.
